The list is not random: actives were taken first. Their share in the collection is about 10%.
NPR1 antag: antagonists of human natriuretic peptide receptor Npr1. P16066. HEK293 hNpr1 GloSensor cGMP, ANP-stimulated luminescence. Potency, µM (doses to about 46.3 µM), for inactives: at the top dose activity change, negative = inhibition, hits mostly inhibitors. 1.6% of 76,000 active; calls by dose curve; also: nearly all actives have a fitted effect of over 60% in size
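Compound pre-incubated 30 min at room temperature on GloSensor-loaded HEK293 cells stably carrying hNpr1 and the pGS-40F cGMP biosensor. Stimulation uses hNppA at 0.1 nM final; luminescence is taken at baseline and 20 min post-agonist.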
FLuc inh: blocks purified firefly luciferase enzyme activity. P08659. purified P. pyralis luciferase, luminescence, biochemical. Potency, µM (top dose mostly 115 µM), hits mostly inhibitors. 2.5% of 76,000 active; also: nearly all actives have a fitted effect of over 65% in size
Target sequence (P08659 whole entry, looked up): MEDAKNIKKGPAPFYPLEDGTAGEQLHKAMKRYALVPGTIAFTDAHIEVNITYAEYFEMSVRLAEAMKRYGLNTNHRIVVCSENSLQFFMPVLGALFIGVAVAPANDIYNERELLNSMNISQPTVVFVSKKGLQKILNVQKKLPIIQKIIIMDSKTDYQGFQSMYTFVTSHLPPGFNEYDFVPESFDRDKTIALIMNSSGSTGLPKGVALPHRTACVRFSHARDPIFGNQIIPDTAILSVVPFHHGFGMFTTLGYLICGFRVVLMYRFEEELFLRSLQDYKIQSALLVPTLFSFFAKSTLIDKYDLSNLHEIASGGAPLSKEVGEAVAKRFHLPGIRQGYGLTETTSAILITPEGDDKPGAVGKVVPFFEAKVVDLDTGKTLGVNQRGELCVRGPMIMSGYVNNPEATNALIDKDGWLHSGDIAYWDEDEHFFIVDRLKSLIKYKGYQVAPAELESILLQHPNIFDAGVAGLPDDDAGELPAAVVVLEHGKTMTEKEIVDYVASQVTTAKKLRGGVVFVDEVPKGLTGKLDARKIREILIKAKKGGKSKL
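FLuc 10nM, D-luciferin 10uM, ATP 10uM, Mg acetate 10mM, Tris acetate pH 7.5, Tween/BSA; cpd qHTS; enzyme added last; CCD luminescence.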
HEK293 tox: HEK 293 cell cytotoxicity | HEK 293 viability, ATP luminescence (CellTiter-Glo), 48-72 h | Potency, µM (highest dose often 115 µM), without a hit: top-dose activity change, negative = cytotoxicity, usual class: inhibitors | 6.6% of 94,000 active | AID 1345083; also: nearly all actives have a fitted effect of over 60% in size
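qHTS cytotoxicity; HEK 293, 250 cells/well; compound pinned; 48 or 72 hr, 37 degree Celsius, 5% CO2, 95% humidity; CellTiter-Glo, 10 min RT; luminescence (ATP).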
3T3 cytotox: cytotoxic compounds in NIH 3T3 cells | NIH 3T3 viability, CellTiter-Glo ATP luminescence, 48-72 h | Potency, µM (highest dose often 96.7 µM), without a hit: at the highest dose activity change, negative = cytotoxicity, usual class: inhibitors | 4.3% of 94,000 active; also: nearly all actives have a fitted effect of over 55% in size
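Mouse fibroblast NIH 3T3 cells, 400 per well, received compound via pintool and were incubated for 48 or 72 hr prior to CellTiter-Glo ATP luminescence measurement.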
GPT2 inh: inhibitors of human GPT2 alanine aminotransferase. Q8TD30. Recombinant GPT2, coupled pyruvate oxidase/HRP Amplex Red fluorescence. Potency, µM (highest dose often 57.7 µM), without a hit: top-dose activity change, negative = inhibition, hits mostly inhibitors. 0.25% of 100,000 active; also: nearly all actives have a fitted effect of over 60% in size
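Fluorescence of coupled pyruvate oxidase/HRP/Amplex Red system (50uM Amplex, 30 min, dark) reports pyruvate formed by GPT2. Enzyme reaction: 10ng/uL GPT2, 2mM L-alanine, 250uM a-KG, 30 min room temperature, pH 7.5; 50uM AOA control.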
Active calls of the source: *; i = inactive; ? = inconclusive; / = not tested or not shown; [ ] = dose if it differs, or a comment. Unless noted, calls follow the shape of the dose curve; as a rule, active = well fitted curve in the direction sought with a large enough effect; inconclusive = small, poorly fitted or top-dose-only effect, or another doubt; inactive = no such curve, though single readings can be large; an effect the other way counts as inactive or inconclusive. % is scaled to controls: 0 for no effect and ±100 for the full control effect; potency is read from the fitted curve at half-maximal effect.

SMILES	NPR1 antag	FLuc inh	HEK293 tox	3T3 cytotox	GPT2 inh
COCCc1noc([C@@H]2CN(Cc3ccc(C(C)C)cc3)C[C@H]2CO)n1	-28.4%	i	39.8µM*	?	i
O=C1NCc2ccccc2CC12CCN(Cc1ccc(F)cc1)C2 (centres undefined)	/	/	?	3.9%	i
COc1ccc(Nc2ccnc(N3CCCC(C(=O)NCCCc4ccccc4)C3)n2)cc1 (centres undefined)	/	/	22.4µM*	?	-8.1%
COc1ccc(CN2Cc3[nH]cnc3C[C@H]2C(=O)NCc2ccc(Cl)cc2)c2ccccc12	?	i	?	?	?
CC1CCN(Cc2ccccc2OCC(O)CN2CCSCC2)CC1 (centres undefined)	0.9%	i	?	1.8%	i
O=C(CCCc1ccccc1)N1CCC(Cc2nc(C3CC3)n[nH]2)C1 (centres undefined)	-11.6%	i	-5.9%	?	i
Oc1ccccc1CNC1(Cc2cc(-c3ccc(F)cc3)on2)COC1	?	i	100µM*	?	1.2%[88.5 µM]
COc1cccc(Nc2ncc3c(n2)C(C)(C(=O)N2CC[S+](=O)([O-])CC2)CC3)c1 (centres undefined)	3.3%[70.6 µM]	i	2.1%[172 µM]	100µM*	i
CCOc1cccc(-c2noc(-c3ncn4c3COC(c3ccc(OC)cc3)C4)n2)c1 (centres undefined)	-2.6%	i	22.4µM*	22.4µM*	1.9%
O=C(CCc1ccc2c(c1)CN(C(=O)C1CC1)CCO2)NCCCn1cccn1	4.8%	i	i	4.7%	i
CCN1c2cc(C(=O)Nc3ccc(OC)cc3OC)ccc2C(=O)N2CCCCCC21 (centres undefined)	0.0%	i	?	?	-4.2%
Cc1ccc(-c2cc3c(=O)n(CCNC(=O)Cc4cccc(F)c4)ccn3n2)cc1C	?	3.55µM*	-17.7%	?	0.7%
O=C(c1ccc(F)cc1)N1CC(Oc2ccc(-c3nc(-c4ccccc4)no3)cc2)C1	-11.4%	i	?	-13.2%	i
O=C(Cc1ccc(F)cc1)N1CCC2(CC1)CC(N(Cc1ccccc1)C1CC1)CCO2 (centres undefined)	?	i	?	?	i
CC1=C[C@@H](CNC(=O)Nc2ccc(F)cc2)[C@H](C(C)C)C[C@H]1Cc1nc2c(C)cccc2[nH]1	-22.7%	?	?	39.8µM*	1.0%
Cn1ccc2c(C(=O)NCCC(N)=O)nc(-c3cccc(C(F)(F)F)c3)cc21	3.4%[70.6 µM]	i	89.1µM*	?	-9.4%[88.5 µM]
CCCCCNC(=O)C1CCCN(Cc2cccc(-c3ccsc3)c2)C1 (centres undefined)	/	/	31.6µM*	35.5µM*	/
CCOC1CCOC2(CCN(C(=O)NCc3ccc(OC)cc3)CC2)C1 (centres undefined)	/	/	0.5%	-8.9%	0.7%
CNC(=O)N1CCC(C2CCN(C(=O)Cc3ccccc3C)C2)CC1 (centres undefined)	7.5%	i	i	i	-6.9%
O=C(C1CCCN(Cc2cccc(-c3ccsc3)c2)C1)N1CCN(Cc2ccccc2)CC1 (centres undefined)	/	/	39.8µM*	39.8µM*	/
CCNC(=O)NC[C@@H]1C=C(C)[C@H](Cc2nnc(-c3ccccc3F)o2)C[C@H]1C(C)C	-27.5%[70.6 µM]	i	?	?	-34.1%[88.5 µM]
CCC(=O)N(C1CCNCC1)C1CCOCC1	0.2%	i	-3.5%	-4.1%	1.3%
CCC(=O)NC[C@H]1Cn2cc(-c3ccc(OC)cc3)nc2CO1	-1.0%[70.6 µM]	63.1µM*	1.8%[172 µM]	4.0%[138 µM]	-5.2%[88.5 µM]
COc1ccc(C(=O)N2CCCn3nc(C)c(-c4ccccc4-c4ccccc4)c32)cc1	-21.8%[70.6 µM]	i	35.5µM*	?	-29.6%[88.5 µM]
CN(Cc1cccc(C(F)(F)F)c1)C(=O)CC1CCCC1	/	/	-26.9%[172 µM]	-31.1%[138 µM]	?
SMILES	NPR1 antag	FLuc inh	HEK293 tox	3T3 cytotox	GPT2 inh
c1ccc(-c2ccc3ncc(Nc4ncccn4)n3n2)cc1	0.8%[70.6 µM]	i	?	?	i
Cc1ccc(NC(=O)c2ccc(Cn3ccn4nc5c(c4c3=O)CCCC5)cc2)cc1C	-15.7%	?	?	-21.6%	-0.1%
COc1cc(CNC(=O)c2c(C)noc2-c2ccc(OC(F)(F)F)cc2)cc(OC)c1	-11.7%	i	?	?	-10.1%
Cc1ccccc1CCN1CCCC(CN(C)C(=O)c2cc3ccccc3[nH]2)C1 (centres undefined)	?	i	22.4µM*	?	4.8%
Cc1ccc(C(=O)N2CCC3(CC2)N=C(c2cccc(Br)c2)NO3)cc1	?	i	?	15.8µM*	4.7%
C[C@]1(CO)[C@H]2Cc3sc(NC(=O)c4ccc(F)cc4)nc3[C@@H](CC(=O)NC3CCCC3)[C@]2(C)CC[C@H]1O	-0.8%	i	?	44.7µM*	?
COc1cccc(N2CCN(C(=O)C3CCCN(c4cnc5nccnc5c4)C3)CC2)c1 (centres undefined)	?	i	39.8µM*	?	i
CCS[C@H]1CCN2C(=O)c3cc(-c4ccc(F)cc4F)ccc3NC(=O)[C@H]12	?	i	56.2µM*	?	-3.9%[88.5 µM]
O=c1cc(-c2cccnc2)oc2c(-c3ccc(O)c(F)c3)nccc12	3.9%[70.6 µM]	i	?	?	i
CCn1ccc(C(=O)N2CC(Oc3ccc(-c4nc(-c5ccccc5)no4)cc3)C2)n1	-17.0%	?	?	39.8µM*	i
COc1ccc(CNC[C@H]2O[C@H](Cc3cc(-c4ccccc4)on3)CC[C@@H]2O)cc1	-18.7%[70.6 µM]	i	89.1µM*	39.8µM*	0.2%[88.5 µM]
O=C(c1ccc(C(F)(F)F)cc1)N1CCC2(CC1)CNc1ccccc1[S+](=O)([O-])N2	-4.0%	i	50.1µM*	-11.9%	-8.6%
COc1ccc(NC(=O)c2nc(C(O)c3ccccc3F)oc2C)cn1 (centres undefined)	-13.5%[70.6 µM]	i	?	-8.8%[138 µM]	i
CCc1ccc(C(=O)N2CCN(c3cc(-c4ccc(OC)cc4)[nH]n3)CC2)cc1	-12.7%	i	-18.7%	?	-2.3%
Cc1nc2ccccc2c(-c2ccc3c4c(ccnc24)CCO3)c1[C@H](OC(C)(C)C)C(=O)O	/	/	/	/	i
Cc1cccc2c1nc1n2[C@@H](CNS(=O)(=O)c2ccccc2)COC1	?	i	?	?	0.2%[88.5 µM]
COc1ccc(-c2cc(C[C@@H]3CC[C@H](O)[C@@H](CNC4CCN(C)CC4)O3)no2)cc1	-24.8%[70.6 µM]	?	?	?	-9.6%[88.5 µM]
COc1ccc(CCc2nc3cc(-c4c(C)noc4C)ccc3n2CC(C)N2CCOCC2)cc1Cl (centres undefined)	/	/	/	/	i
COc1ccc(CN2Cc3[nH]cnc3C[C@H]2C(=O)NC2CCCCC2)c2ccccc12	-19.1%[70.6 µM]	i	?	63.1µM*	0.6%[88.5 µM]
COc1ccc(C(=O)NCC(=O)N2CCCCCNC(=O)CC2c2ccccc2)c(OC)c1 (centres undefined)	4.7%	i	3.6%	1.2%	i
COc1ccccc1Nc1ccnc(N2CCC(NC(=O)Cc3cccc(Cl)c3)CC2)n1	/	/	?	31.6µM*	i
COc1ccc(-c2cc3c(=O)n(CCNC(=O)c4ccccc4C)ccn3n2)cc1	-15.4%	10µM*	?	-20.7%	-3.2%
